Here are results for six molecules from PubChem BioAssay (NCI).

Values joined by “and” are separate entries in the source; they are usually repeats but may differ in a detail not shown here. Equal values may be shown once. This is part of a sample that, as a whole, favours compounds with a hit. Of some 83,000 tested, about 20% had one in any assay.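 Compound tested at a single concentration for 48 hours in 96-well plates; a percent growth value below 10 was scored as active.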 Values without a mark were called inactive. Active and inactive are the calls of the source.

Test systems include HCT-15 colon; HT29 colon; SNB-75 CNS; SNB-19 CNS; U251 CNS; PC-3 prostate; SK-MEL-5 melanoma; UACC-62 melanoma; LOX IMVI melanoma; SK-MEL-28 melanoma; SK-MEL-2 melanoma; EKVX NSCLC; SN12C renal; UO-31 renal; TK-10 renal; ACHN renal; CAKI-1 renal; A498 renal; CCRF-CEM leukemia; MOLT-4 leukemia.
Holding throughout (test): NCI-60 one-dose screen, 48 h (100 = growth as untreated, 0 = no growth, -100 = all killed)
Common to all, as to conditions: 10 µM unless noted

On to `O=C1C(N2CCOCC2)=C(I)C(=O)c2ncccc21`, for which the growth with HCT-15 colon was 67.1%; in the experiment with HT29 colon it was 102%; in the experiment on SNB-75 CNS it was 66.3%; in the experiment on SNB-19 CNS, 73%; with U251 CNS it was 61.9%; in the experiment with PC-3 prostate it was 79.4%. For the same molecule, the growth is 89.4% with SK-MEL-5 melanoma; 69.5% in the experiment with UACC-62 melanoma; 43.4% in the experiment with LOX IMVI melanoma; 96.6% in the experiment with SK-MEL-28 melanoma; 91.1% in the experiment on SK-MEL-2 melanoma; 89.3% in the experiment with EKVX NSCLC. Besides, the growth in the experiment with SN12C renal is 60.6%; in the experiment on UO-31 renal it was 54.3%; in the experiment on TK-10 renal, 111%; in the experiment on ACHN renal, 58.7%; in the experiment on CAKI-1 renal, 76.1%; in the experiment with A498 renal, 102%. The values for the growth in the experiment on CCRF-CEM leukemia and with MOLT-4 leukemia were 62.4% and 50.5%, respectively.

As for `C=C1C(=O)O[C@H]2[C@H]1CC/C(COC(=O)NCc1ccc(Cn3c(=O)sn(CCCI)c3=O)cc1)=C\CC[C@@]1(C)O[C@@H]21`, the growth is 26.9% with HCT-15 colon; -46.1% (active) in the experiment with HT29 colon; 71.7% with SNB-75 CNS; 96.2% with SNB-19 CNS; 50.9% in the experiment on U251 CNS; 49.2% with PC-3 prostate. The growth with SK-MEL-5 melanoma was 91.9%; in the experiment with UACC-62 melanoma it was 15.6%; in the experiment on LOX IMVI melanoma, -24.5% (active); in the experiment with SK-MEL-28 melanoma, 4.93% (active); with SK-MEL-2 melanoma, 68.5%; in the experiment on EKVX NSCLC, 91.7%. The growth was 2.19% (active) with SN12C renal; -30.1% (active) in the experiment on UO-31 renal; 0.113% (active) with TK-10 renal; 16.2% in the experiment with ACHN renal; 33.7% in the experiment with CAKI-1 renal; 105% in the experiment on A498 renal. The growth with CCRF-CEM leukemia was -9.69% (active); in the experiment with MOLT-4 leukemia, 9.74% (active).

Take `N=c1c2c(-c3ccccc3)c(-c3ccccc3)oc2ncn1NC(=O)c1cccnc1`: the growth was 95.6% with HCT-15 colon; 104% in the experiment on HT29 colon; 105% with SNB-75 CNS; 96.4% in the experiment with SNB-19 CNS; 102% with U251 CNS; 93.6% with PC-3 prostate. The growth in the experiment on SK-MEL-5 melanoma is 93.4%; with UACC-62 melanoma it was 104%; in the experiment with LOX IMVI melanoma it was 95%; in the experiment with SK-MEL-28 melanoma, 119%; in the experiment with SK-MEL-2 melanoma, 111%; with EKVX NSCLC, 96.1%. Besides, the growth in the experiment with SN12C renal is 102%; in the experiment on UO-31 renal, 75.9%; in the experiment on TK-10 renal, 112%; in the experiment with ACHN renal, 109%; with CAKI-1 renal it was 93.8%; in the experiment on A498 renal, 73.6%. In addition, the growth in the experiment on CCRF-CEM leukemia is 84%; in the experiment on MOLT-4 leukemia, 89.9%.

Consider `Cc1n(Cc2ccc3ccccc3c2)c(Cl)c(Cl)[n+]1Cc1ccc2ccccc2c1`, for which the growth was 92.5% in the experiment on HCT-15 colon; 19.2% with HT29 colon; -1.79% (active) in the experiment with SNB-75 CNS; 23.3% in the experiment on SNB-19 CNS; 19.8% in the experiment with U251 CNS; 12.2% in the experiment on PC-3 prostate. Besides, the growth is -79.4% (active) with SK-MEL-5 melanoma; -40.3% (active) in the experiment on UACC-62 melanoma; 27.8% in the experiment on LOX IMVI melanoma; 26.6% in the experiment with SK-MEL-28 melanoma; 25.5% in the experiment with SK-MEL-2 melanoma; 51.1% in the experiment on EKVX NSCLC. Further, the growth in the experiment on SN12C renal is 30.7%; in the experiment with UO-31 renal it was 72.1%; in the experiment with TK-10 renal it was 52.5%; with ACHN renal it was 80.8%; with CAKI-1 renal, 29.2%; in the experiment with A498 renal, 40.3%. Further, the growth was 14% in the experiment with CCRF-CEM leukemia and 25.4% in the experiment with MOLT-4 leukemia.

Turning to `O=[N+]([O-])c1ccc2[nH]c3nccc(NCc4cccc(Cl)c4)c3c2c1`, the growth in the experiment with HCT-15 colon is 83.2%; in the experiment on HT29 colon, 76.3%; with SNB-75 CNS, 7.78% (active); in the experiment on SNB-19 CNS, 53.3%; in the experiment on U251 CNS, 43.1%; in the experiment on PC-3 prostate, 67.5%. In addition, the growth in the experiment on SK-MEL-5 melanoma was 83.7%; with UACC-62 melanoma, 82.2%; in the experiment on LOX IMVI melanoma it was 81.4%; with SK-MEL-28 melanoma, 101%; in the experiment with SK-MEL-2 melanoma, 93%; with EKVX NSCLC, 50.8%. Also, the growth in the experiment on SN12C renal was 86.5%; in the experiment with UO-31 renal it was 87.2%; in the experiment on TK-10 renal, 72.8%; with ACHN renal, 68.2%; with CAKI-1 renal, 60.2%; in the experiment on A498 renal, 71.4%. For the same molecule, the growth in the experiment with CCRF-CEM leukemia is 79.6%; with MOLT-4 leukemia, 75.9%.

As for `COc1cc(C(=O)c2ccccc2C(=O)O)c(OC)c2c1CCCC2`, the growth in the experiment with HCT-15 colon was 93.4% and 104%; in the experiment on HT29 colon, 105% and 98.2%; in the experiment with SNB-75 CNS, 94.1% and 87.4%; in the experiment with SNB-19 CNS, 94.6% and 102%; in the experiment on U251 CNS, 97% and 100%; in the experiment on PC-3 prostate, 93.3% and 103%. The growth with SK-MEL-5 melanoma was 96.6% and 97.5%; in the experiment on UACC-62 melanoma it was 96.1% and 101%; with LOX IMVI melanoma, 94.3% and 94.1%; in the experiment with SK-MEL-28 melanoma it was 102% and 113%; in the experiment with SK-MEL-2 melanoma it was 115%; with EKVX NSCLC, 87.7%. Also, the growth in the experiment on SN12C renal was 96.4% and 98.3%; in the experiment with UO-31 renal, 81.9% and 84.1%; in the experiment with TK-10 renal, 67.5% and 107%; with ACHN renal, 102% and 103%; in the experiment with CAKI-1 renal, 98.2% and 98.9%; in the experiment on A498 renal, 52.8% and 110%. Moreover, the growth in the experiment on CCRF-CEM leukemia is 113% and 90.4%; in the experiment on MOLT-4 leukemia it was 86.3% and 95.7%.
